# Results: the supplement of paper PMC12645437, “Orthogonal IMiD-Degron Pairs Induce Selective Protein Degradation in Cells” (ACS Chemical Biology, 2025)
# Whole data set: some 8,300 sequences, median “log2 fold change of degron read counts, EGFP-low vs EGFP+ sorted cells (limma voom), compound-induced degradation” near -1.1, cut for the highest 2% near 3.2. What follows is part of a selection rich in the highest values, with near analogues and random picks from the rest.
# Target: T1, CRBN, Q96SW2
# T1 chain: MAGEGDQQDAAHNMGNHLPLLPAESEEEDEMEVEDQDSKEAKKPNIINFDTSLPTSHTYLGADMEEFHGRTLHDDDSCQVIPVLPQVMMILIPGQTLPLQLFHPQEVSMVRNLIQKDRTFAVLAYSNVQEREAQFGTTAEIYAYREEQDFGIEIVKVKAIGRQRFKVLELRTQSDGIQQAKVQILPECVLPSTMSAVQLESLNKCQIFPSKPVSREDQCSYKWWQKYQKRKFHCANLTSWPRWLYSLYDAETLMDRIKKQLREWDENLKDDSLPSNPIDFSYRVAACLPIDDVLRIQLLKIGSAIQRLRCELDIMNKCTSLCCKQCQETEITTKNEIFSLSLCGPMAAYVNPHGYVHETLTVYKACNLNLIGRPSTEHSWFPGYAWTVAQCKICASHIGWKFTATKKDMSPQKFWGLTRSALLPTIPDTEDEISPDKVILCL
# Test: log2 fold change of degron read counts, EGFP-low vs EGFP+ sorted cells (limma voom), compound-induced degradation; higher = more compound-induced degradation of the degron-EGFP fusion; degrons are variants of IKZF1/3 zinc finger 2; compound dose not given here
# Conditions: Jurkat, 18 h
# [1] = compound: compound 19 (5-tert-butyl-thalidomide)
# [2] = compound: compound 22 (5-morpholino-thalidomide)
# [3] = compound: compound 33 (diphenyl IMiD analogue)
# 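Also: pooled lentiviral library of zinc finger degron-EGFP fusions in mCherry-positive Jurkat cells, FACS-sorted after compound exposure, with degron abundance counted by next-generation sequencing.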
sequence,measurement,setting,value
"FFCNVCGAYFTQKGNLLRHIKL [46F_47F_49N_50V_52G_53A_54Y_55F_67L_, Q9UKT9]",log2 fold change of degron read counts,[1],-0.163
same,log2 fold change of degron read counts,[2],0.227
same,log2 fold change of degron read counts,[3],0.144
same,log2 fold change of degron read counts,compound: thalidomide,-1.05
"FMCEICGRNFTQKGNLLRHIKL [46F_47M_49E_50I_52G_53R_54N_55F_67L_, Q9UKT9]",log2 fold change of degron read counts,[1],-2.42
same,log2 fold change of degron read counts,[2],-2.71
same,log2 fold change of degron read counts,[3],-0.582
same,log2 fold change of degron read counts,compound: thalidomide,-1.02
"FFCSVCGHWFTQKGNLLRHIKL [46F_47F_49S_50V_52G_53H_54W_55F_67L_, Q9UKT9]",log2 fold change of degron read counts,[1],-1.15
same,log2 fold change of degron read counts,[2],-1.58
same,log2 fold change of degron read counts,[3],-1.38
same,log2 fold change of degron read counts,compound: thalidomide,-1.26
"FTCPICGHLFTQKGNLLRHIKL [46F_47T_49P_50I_52G_53H_54L_55F_67L_, Q9UKT9]",log2 fold change of degron read counts,[1],-2.23
same,log2 fold change of degron read counts,[2],-2.6
same,log2 fold change of degron read counts,[3],-1.44
same,log2 fold change of degron read counts,compound: thalidomide,-1.57
"FFCPVCGARFTQKGNLLRHIKL [46F_47F_49P_50V_52G_53A_54R_55F_67L_, Q9UKT9]",log2 fold change of degron read counts,[1],3.35
same,log2 fold change of degron read counts,[2],3.29
same,log2 fold change of degron read counts,[3],1.72
same,log2 fold change of degron read counts,compound: thalidomide,1.35
"FMCPVCGARFTQKGNLLRHIKL [46F_47M_49P_50V_52G_53A_54R_55F_67L_, Q9UKT9]",log2 fold change of degron read counts,[1],-0.509
same,log2 fold change of degron read counts,[2],0.0794
same,log2 fold change of degron read counts,[3],1.25
same,log2 fold change of degron read counts,compound: thalidomide,0.719
"FQCPVCGARFTQKGNLLRHIKL [46F_47Q_49P_50V_52G_53A_54R_55F_67L_, Q9UKT9]",log2 fold change of degron read counts,[1],-0.395
same,log2 fold change of degron read counts,[2],2.27
same,log2 fold change of degron read counts,[3],1.08
same,log2 fold change of degron read counts,compound: thalidomide,3.63
"FACPVCGARFTQKGNLLRHIKL [46F_47A_49P_50V_52G_53A_54R_55F_67L_, Q9UKT9]",log2 fold change of degron read counts,[1],3.49
same,log2 fold change of degron read counts,[2],2.28
same,log2 fold change of degron read counts,[3],-0.0911
same,log2 fold change of degron read counts,compound: thalidomide,1.06
"FECPVCGARFTQKGNLLRHIKL [46F_47E_49P_50V_52G_53A_54R_55F_67L_, Q9UKT9]",log2 fold change of degron read counts,[1],0.67
same,log2 fold change of degron read counts,[2],-0.349
same,log2 fold change of degron read counts,[3],1.42
same,log2 fold change of degron read counts,compound: thalidomide,2.94
"FCCPVCGARFTQKGNLLRHIKL [46F_47C_49P_50V_52G_53A_54R_55F_67L_, Q9UKT9]",log2 fold change of degron read counts,[1],2.31
same,log2 fold change of degron read counts,[2],2.41
same,log2 fold change of degron read counts,[3],1.79
same,log2 fold change of degron read counts,compound: thalidomide,2.26
"FVCPVCGARFTQKGNLLRHIKL [46F_47V_49P_50V_52G_53A_54R_55F_67L_, Q9UKT9]",log2 fold change of degron read counts,[1],0.0453
same,log2 fold change of degron read counts,[2],2.18
same,log2 fold change of degron read counts,[3],0.744
same,log2 fold change of degron read counts,compound: thalidomide,2.8
"FDCPVCGARFTQKGNLLRHIKL [46F_47D_49P_50V_52G_53A_54R_55F_67L_, Q9UKT9]",log2 fold change of degron read counts,[1],3.12
same,log2 fold change of degron read counts,[2],1.66
same,log2 fold change of degron read counts,[3],1.4
same,log2 fold change of degron read counts,compound: thalidomide,2.71
"FHCPVCGARFTQKGNLLRHIKL [46F_47H_49P_50V_52G_53A_54R_55F_67L_, Q9UKT9]",log2 fold change of degron read counts,[1],1.99
same,log2 fold change of degron read counts,[2],2.23
same,log2 fold change of degron read counts,[3],0.971
same,log2 fold change of degron read counts,compound: thalidomide,0.937
"LSCEICGFICTQKGNLLRHIKL [46L_47S_49E_50I_52G_53F_54I_55C_67L_, Q9UKT9]",log2 fold change of degron read counts,[1],0.617
same,log2 fold change of degron read counts,[2],0.753
same,log2 fold change of degron read counts,[3],0.094
same,log2 fold change of degron read counts,compound: thalidomide,0.23
"LRCNQCGFDCTQKGNLLRHIKL [46L_47R_49N_50Q_52G_53F_54D_55C_67L_, Q9UKT9]",log2 fold change of degron read counts,[1],-2.4
same,log2 fold change of degron read counts,[2],-3.02
same,log2 fold change of degron read counts,[3],-2
same,log2 fold change of degron read counts,compound: thalidomide,-2.27
"FICEICGAVFTQKGNLLRHIKL [46F_47I_49E_50I_52G_53A_54V_55F_67L_, Q9UKT9]",log2 fold change of degron read counts,[1],-0.571
same,log2 fold change of degron read counts,[2],1.25
same,log2 fold change of degron read counts,[3],2.53
same,log2 fold change of degron read counts,compound: thalidomide,2.12
"FECEQCGAIFTQKGNLLRHIKL [46F_47E_49E_50Q_52G_53A_54I_55F_67L_, Q9UKT9]",log2 fold change of degron read counts,[1],-2.86
same,log2 fold change of degron read counts,[2],-2.97
same,log2 fold change of degron read counts,[3],-1.26
same,log2 fold change of degron read counts,compound: thalidomide,-0.499
"LACEICGFECTQKGNLLRHIKL [46L_47A_49E_50I_52G_53F_54E_55C_67L_, Q9UKT9]",log2 fold change of degron read counts,[1],0.602
same,log2 fold change of degron read counts,[2],-0.739
same,log2 fold change of degron read counts,[3],-1.36
same,log2 fold change of degron read counts,compound: thalidomide,-0.804
